Reference: PubChem BioAssay (NCATS)
Results filed as inconclusive are left out. Active and inactive are the calls of the source. Calls follow the shape of the dose curve; as a rule, active = well fitted curve in the direction sought with a large enough effect; inconclusive = small, poorly fitted or top-dose-only effect, or another doubt; inactive = no such curve, though single readings can be large; an effect the other way counts as inactive or inconclusive.
Potency is read from the fitted curve at half-maximal effect.

Experiment: qHTS of pediatric cancer cell lines to identify multiple opportunities for drug repurposing: Confirmatory screen for DAOY cells (AID 1347114); also: nearly all actives have a fitted effect of over 65% in size
Details: DAOY medulloblastoma cells viability, cytotoxicity qHTS; series mostly up to 45.9 µM
Outline: (§1)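 Viability measured as metabolically active cells via CellTiter-Glo luminescence following 48 hours of compound exposure, 11-point dilutions in confirmatory testing. 500-1,000 cells/well plated 5 hours before dosing; controls were DMSO and 2.3 µM bortezomib.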
In the case of `CC[C@H]1C=CC=CC[C@@H](C)[C@H](O)[C@@](C)(O)C(=O)[C@@H](C)[C@H](O)[C@@H](C)C(=O)[C@@H](C)[C@H](O)[C@@H](C)C=CC(=O)O[C@@H]2[C@@H](C)[C@H](CC1)O[C@]1(CC[C@H](C)[C@H](C[C@@H](C)O)O1)[C@H]2C`, the Potency is reported as 3.7 nM (active). With `COC1=CC(C)=C[C@@H](C)[C@@H](O)[C@@H](C)CC(C)=CC=C[C@H](OC)[C@H]([C@@H](C)[C@@H](O)[C@H](C)[C@@]2(O)C[C@@H](O)[C@H](C)[C@@H](C(C)C)O2)OC1=O` the Potency was “inactive”. For `COc1cc([C@@H]2c3cc4c(cc3[C@@H](O)C3COC(=O)C32)OCO4)cc(OC)c1O` (stereo partly drawn), the Potency was 185 nM (active). For `O=[N+]([O-])c1c(Cl)c(Cl)cc(Cl)c1Cl`, the Potency was “inactive”. With `O=C(O)COc1nc(Cl)c(Cl)cc1Cl` the Potency was “inactive”. With `COc1ccc(C(=O)c2c(C)n(CCN3CCOCC3)c3cc(I)ccc23)cc1` the Potency was 18500 nM (active).

Experiment: qHTS of pediatric cancer cell lines to identify multiple opportunities for drug repurposing: Confirmatory screen for NB-EBc1 cells (AID 1347115);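 also: cells exposed to compound for 48 h before the viability read; nearly all actives have a fitted effect of over 45% in size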
Details: NB-EBc1 neuroblastoma cells, viability (cytotoxicity); series mostly up to 45.9 µM
Outline: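 Cells (500-1,000/well) in growth media were settled 5 h at 37 degrees C, then given compounds for 48 h. Viability was read as CellTiter-Glo luminescence. Primary runs used MIPE at 11 points (0.78 nM-46 µM) and NPC at 8 points (0.59 nM-46 µM); follow-ups used 11 points.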
For `CC[C@H]1C=CC=CC[C@@H](C)[C@H](O)[C@@](C)(O)C(=O)[C@@H](C)[C@H](O)[C@@H](C)C(=O)[C@@H](C)[C@H](O)[C@@H](C)C=CC(=O)O[C@@H]2[C@@H](C)[C@H](CC1)O[C@]1(CC[C@H](C)[C@H](C[C@@H](C)O)O1)[C@H]2C`, the Potency was 208 nM (active). For `COc1cc([C@@H]2c3cc4c(cc3[C@@H](O)C3COC(=O)C32)OCO4)cc(OC)c1O` (stereo partly drawn), the Potency was 3690 nM (active). With `O=C(O)COc1nc(Cl)c(Cl)cc1Cl` the Potency was “inactive”.

Experiment: qHTS of pediatric cancer cell lines to identify multiple opportunities for drug repurposing: Confirmatory screen for SJ-GBM2 cells (AID 1347116); also: nearly all actives have a fitted effect of over 60% in size
Details: SJ-GBM2 glioblastoma cells, viability; series mostly up to 45.9 µM
Outline: as §1
In the case of `CC[C@H]1C=CC=CC[C@@H](C)[C@H](O)[C@@](C)(O)C(=O)[C@@H](C)[C@H](O)[C@@H](C)C(=O)[C@@H](C)[C@H](O)[C@@H](C)C=CC(=O)O[C@@H]2[C@@H](C)[C@H](CC1)O[C@]1(CC[C@H](C)[C@H](C[C@@H](C)O)O1)[C@H]2C`, the Potency is reported as 20800 nM (active). In the case of `COc1cc([C@@H]2c3cc4c(cc3[C@@H](O)C3COC(=O)C32)OCO4)cc(OC)c1O` (stereo partly drawn), the Potency is reported as “inactive”. With `COc1ccc2c(c1)CN(C)CC2c1ccc(Cl)c(Cl)c1` (stereo not drawn) the Potency was 1470 nM (active). For `Cc1c(N)nc([C@H](CC(N)=O)NC[C@@H](N)C(N)=O)nc1C(=O)N[C@H](C(=O)N[C@@H](C)[C@H](O)[C@@H](C)C(=O)N[C@@H](C(=O)NCCc1nc(-c2nc(C(=O)NCCC[S+](C)C)cs2)cs1)[C@@H](C)O)C(O[C@H]1O[C@H](CO)[C@H](O)[C@@H](O)[C@@H]1O[C@H]1O[C@H](CO)[C@@H](O)[C@H](OC(N)=O)[C@H]1O)c1cnc[nH]1` (stereo partly drawn), the Potency was “inactive”.
